According to PubChem BioAssay AID1159580 (chemical genetic matrix, 2015):
In all, about 5,500 compounds went through this assay and about 2,000 (36%) were called active. Inconclusive results (about 18%) are left out. No stated cut-off is given here; in the data, active means normalized growth mostly below about 0.91 (no sharp cut-off); inconclusive means no clear call, values can overlap the other calls; inactive means mostly above about 0.92. Some of the results follow.

Experiment: chemical genetic growth profiling, strain panel (AID 1159580);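 further: tested at 20 µM; growth read once vehicle control cultures reached saturation at 30 °C; 1 = growth at the plate median or of vehicle wells; lower values mean less growth of the strain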
Conditions: S. cerevisiae deletion strains, growth OD

Measured: normalized growth

COc1ccc(-c2cc(=O)c3c(O)cc(O)c(-c4cc(-c5cc(=O)c6c(O)cc(O)cc6o5)ccc4OC)c3o2)cc1
inactive: locus YAL021C, strain ccr4, hits give low values 1 | locus YAL026C, strain drs2, hits give low values 1.01 | locus YAL030W, strain snc1, hits give low values 0.997 | locus YBL061C, strain skt5, hits give low values 1.01 | locus YBR009C, strain hhf1, hits give low values 1.01 | locus YBR021W, strain FUR4, hits give low values 1.03 | locus YBR023C, strain chs3, hits give low values 1 | locus YBR171W, strain sec66, hits give low values 1.02 | locus YBR229C, strain ROT2, hits give low values 0.998 | locus YBR231C, strain swc5, hits give low values 1.01 | locus YBR279W, strain paf1, hits give low values 1.01 | locus YCL011C, strain gbp2, hits give low values 1 | locus YCL016C, strain dcc1, hits give low values 1 | locus YCL029C, strain bik1, hits give low values 1.01 | locus YCL061C, strain MRC1, hits give low values 1.01 | locus YCL069W, strain vba3, hits give low values 1.01 | locus YCR088W, strain abp1, hits give low values 1.02 | locus YDL005C, strain med2, hits give low values 1.01 | locus YDL035C, strain GPR1, hits give low values 1.03 | locus YDL040C, strain nat1, hits give low values 1.01 | locus YDL074C, strain BRE1, hits give low values 1.05 | locus YDL101C, strain DUN1, hits give low values 1.01 | locus YDL185W, strain tfp1, hits give low values 0.997 | locus YDL192W, strain arf1, hits give low values 1 | locus YDR001C, strain nth1, hits give low values 1.02 | locus YDR069C, strain doa4, hits give low values 0.95 | locus YDR101C, strain arx1, hits give low values 1.02 | locus YDR137W, strain rgp1, hits give low values 0.997 | locus YDR159W, strain sac3, hits give low values 1.03 | locus YDR162C, strain NBP2, hits give low values 0.993 | locus YDR195W, strain ref2 0.993 | locus YDR297W, strain sur2, hits give low values 0.998 | locus YDR318W, strain mcm21, hits give low values 1 | locus YDR334W, strain swr1, hits give low values 0.992 | locus YDR335W, strain msn5, hits give low values 1.01 | locus YDR388W, hits give low values 1 | locus YDR392W, strain spt3, hits give low values 0.998 | locus YDR502C, strain sam2, hits give low values 1.02 | locus YEL003W, strain gim4, hits give low values 1 | locus YEL037C, strain rad23, hits give low values 1.02 | locus YEL061C, strain CIN8 (second series), hits give low values 1.01 | locus YEL061C, strain CIN8, hits give low values 1.01 | locus YER015W, strain faa2, hits give low values 1.01 | locus YER016W, strain bim1, hits give low values 1.01 | locus YER110C, hits give low values 1.02 | locus YER111C, strain swi4, hits give low values 1.03 | locus YER155C, strain BEM2 (second series), hits give low values 0.995 | locus YER155C, strain BEM2, hits give low values 1.01 | locus YER167W, strain BCK2, hits give low values 1.02 | locus YFR010W, strain ubp6, hits give low values 0.965 | locus YGL078C, strain dbp3, hits give low values 1.01 | locus YGL167C, strain pmr1, hits give low values 1.01 | locus YGL173C, strain kem1, hits give low values 1 | locus YGL227W, strain vid30, hits give low values 1.02 | locus YGL240W, strain doc1, hits give low values 1.02 | locus YGL248W, strain PDE1, hits give low values 0.986 | locus YGL253W, strain hxk2, hits give low values 1.01 | locus YGR078C, strain PAC10, hits give low values 1.03 | locus YGR135W, strain pre9, hits give low values 0.997 | locus YGR252W, strain gcn5, hits give low values 0.995 | locus YHR013C, strain ard1, hits give low values 0.993 | locus YHR027C, strain rpn1, hits give low values 1.01 | locus YHR030C, strain SLT2, hits give low values 1.02 | locus YHR079C, strain IRE1 (second series), hits give low values 1.01 | locus YHR094C, strain hxt1, hits give low values 1.01 | locus YHR129C, strain ARP1, hits give low values 1.01 | locus YHR142W, strain chs7, hits give low values 0.998 | locus YHR200W, strain rpn10, hits give low values 1.01 | locus YIL066C, strain RNR3, hits give low values 0.993 | locus YIL073C, strain SPO22, hits give low values 1.03 | locus YIL125W, strain kgd1, hits give low values 1.01 | locus YIR030C, strain dcg1, hits give low values 1.01 | locus YJL092W, strain hpr5, hits give low values 1.02 | locus YJL095W, strain BCK1 (second series), hits give low values 1.01 | locus YJL095W, strain BCK1, hits give low values 1.08 | locus YJL115W, strain asf1, hits give low values 1.01 | locus YJL129C, strain trk1, hits give low values 1.04 | locus YJL134W, strain LCB3, hits give low values 1.02 | locus YJL154C, strain vps35, hits give low values 1.01 | locus YJL164C, strain tpk1, hits give low values 0.987 | locus YJL166W, strain qcr8, hits give low values 0.997 | locus YJL168C, strain set2, hits give low values 1.01 | locus YJL187C, strain SWE1 (second series), hits give low values 0.993 | locus YJL187C, strain SWE1, hits give low values 0.99 | locus YJR043C, strain POL32, hits give low values 1.01 | locus YJR075W, strain HOC1, hits give low values 1.04 | locus YKL009W, strain mrt4, hits give low values 1.03 | locus YKL068W, hits give low values 1.01 | locus YKL085W, strain MDH1 (second series), hits give low values 1.06 | locus YKL085W, strain MDH1, hits give low values 1.06 | locus YKL160W, strain elf1, hits give low values 0.998 | locus YKR001C, strain vps1, hits give low values 1.01 | locus YKR026C, strain gcn3, hits give low values 0.998 | locus YKR091W, strain srl3, hits give low values 1.01 | locus YLL001W, strain dnm1, hits give low values 1.02 | locus YLL026W, hits give low values 1.02 | locus YLL041C, strain sdh2, hits give low values 0.995 | locus YLR027C, strain aat2, hits give low values 1 | locus YLR039C, strain RIC1, hits give low values 1.16 | locus YLR058C, strain SHM2, hits give low values 1 | locus YLR102C, strain apc9, hits give low values 1.01 | locus YLR221C, strain rsa3, hits give low values 0.999 | locus YLR258W, strain gsy2, hits give low values 1.01 | locus YLR262C, strain YPT6 (second series), hits give low values 1.02 | locus YLR262C, strain YPT6, hits give low values 1.24 | locus YLR268W, strain sec22, hits give low values 0.985 | locus YLR320W, strain mms22, hits give low values 1.01 | locus YLR330W, strain CHS5, hits give low values 1.03 | locus YLR342W, strain FKS1 (second series), hits give low values 1.02 | locus YLR342W, strain FKS1, hits give low values 0.978 | locus YLR357W, strain rsc2, hits give low values 0.973 | locus YLR370C, strain arc18, hits give low values 0.997 | locus YLR371W, strain rom2, hits give low values 1 | locus YLR384C, strain iki3, hits give low values 1.02 | locus YLR418C, strain cdc73, hits give low values 1.04 | locus YML016C, strain PPZ1, hits give low values 0.999 | locus YML032C, strain rad52, hits give low values 1.01 | locus YML120C, strain ndi1, hits give low values 1.03 | locus YML124C, strain tub3, hits give low values 1.01 | locus YMR058W, strain fet3, hits give low values 0.99 | locus YMR078C, strain ctf18, hits give low values 1.02 | locus YMR125W, strain sto1, hits give low values 1.02 | locus YMR129W, hits give low values 1.01 | locus YMR205C, strain PFK2, hits give low values 1.02 | locus YMR223W, strain ubp8, hits give low values 1.01 | locus YMR231W, strain pep5, hits give low values 1 | locus YMR263W, strain SAP30, hits give low values 1.03 | locus YMR307W, strain GAS1, hits give low values 1.13 | locus YNL067W, strain RPL9B, hits give low values 1.02 | locus YNL071W, strain lat1, hits give low values 1.01 | locus YNL128W, strain TEP1, hits give low values 1.03 | locus YNL153C, strain GIM3, hits give low values 0.98 | locus YNL209W, strain ssb2, hits give low values 1.01 | locus YNL233W, strain BNI4, hits give low values 1.04 | locus YNL248C, strain rpa49, hits give low values 1 | locus YNL250W, strain rad50, hits give low values 1.01 | locus YNL271C, strain bni1, hits give low values 1.01 | locus YNL298W, strain CLA4, hits give low values 1.01 | locus YNL307C, strain MCK1, hits give low values 1.02 | locus YNL322C, strain KRE1 (second series), hits give low values 1.02 | locus YNL322C, strain KRE1, hits give low values 1.01 | locus YNR049C, strain mso1, hits give low values 1.01 | locus YNR052C, strain pop2, hits give low values 1.01 | locus YOL006C, strain TOP1, hits give low values 1.16 | locus YOL012C, strain htz1 0.762 | locus YOL147C, strain pex11, hits give low values 1.02 | locus YOR001W, strain rrp6, hits give low values 0.993 | locus YOR061W, strain CKA2, hits give low values 1 | locus YOR069W, strain VPS5, hits give low values 1.01 | locus YOR070C, strain gyp1, hits give low values 1 | locus YOR080W, strain dia2, hits give low values 1.02 | locus YOR083W, strain WHI5, hits give low values 1 | locus YOR106W, strain vam3, hits give low values 0.973 | locus YOR136W, strain idh2, hits give low values 1.02 | locus YOR144C, strain elg1, hits give low values 1.01 | locus YOR184W, strain ser1, hits give low values 1.02 | locus YOR265W, strain rbl2, hits give low values 1 | locus YOR270C, strain vph1, hits give low values 0.998 | locus YOR290C, strain snf2, hits give low values 0.981 | locus YOR316C, strain cot1, hits give low values 1.01 | locus YPL051W, strain arl3, hits give low values 0.968 | locus YPL078C, strain atp4, hits give low values 1.01 | locus YPL106C, strain sse1, hits give low values 0.983 | locus YPL240C, strain hsp82, hits give low values 1 | locus YPR119W, strain clb2, hits give low values 1.01 | locus YPR141C, strain kar3, hits give low values 1.01 | locus YPR163C, strain tif3, hits give low values 1.02 | locus YPR167C, strain met16, hits give low values 1.01 | strain wtn01, hits give low values 0.998
